The assay has as its system CASKI. The assay can be described thus: Confirmatory qHTS for gynecologic anti-cancer compounds from libraries of approved drugs and bioactive compounds. Note: nearly all actives have a fitted effect of over 55% in size. The settings on record: gynecologic cancer cell panel viability, ATPlite luminescence, 48 h; series mostly up to 57.6 µM. In a few lines: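 Cells (1,000/well) were plated, left 16 h at 37 C/5% CO2, then given compound at 11 concentrations (1:3) from 57.5 uM to 0.977 nM for 48 h. ATPlite luminescence after 15 min at room temperature gave IC50 values.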
(In general: In qHTS, concentration-response curves come from the screen itself.)

We go through 34 compounds from PubChem BioAssay AID1345085 (National Center for Advancing Translational Sciences (NCATS), 2018).

Inconclusive results are not listed. Active and inactive are the calls of the source. Calls come from the whole dose curve; as a rule, active = well fitted cell-killing curve with a large enough effect; inconclusive = small, poorly fitted or top-dose-only effect, or effect the other way; inactive = no such curve, though single readings can be large or run the other way. *1 amine or outer side, *2 acyl side, *3 side chain or, on linkers, in order; H or OH if unused. Where a SMILES comes first, the peptide text is derived from it. Bridges are numbered along the chain shown (N, C = ends). Roman numbers before positions name the chains, in order. [ ]: non-standard residue; d: D form. Actinocin(9to1) = Cc1c2oc3c(C)ccc(C(=O)[*:1])c3nc-2c(C(=O)[*:2])c(N)c1=O; NMeV = CN[C@H](C(=O)O)C(C)C; Sar = CNCC(=O)O
Potency is the fitted concentration of half-maximal effect.

Regarding `CN1C2CCC1CC(OC(=O)[C@H](CO)c1ccccc1)C2` (some centres undefined), the Potency result is “inactive”. As for `CCc1cccc(CC)c1NC(=O)N1Cc2[nH]nc(NC(=O)c3ccc(N4CCN(C)CC4)cc3)c2C1`, the Potency was 19.3 µM (active). Regarding `COc1ccc(-c2cc3nccn3c(Nc3ncccc3C(N)=O)n2)cc1OC`, the Potency result was “inactive”. Regarding `COc1ccc2cc3[n+](cc2c1OC)CCc1cc2c(cc1-3)OCO2`, the Potency is 10.9 µM (active). `Nc1ccccc1NC(=O)c1ccc(CNc2nccc(-c3cccnc3)n2)cc1`: the Potency is 8.63 µM (active). To `O=c1cc(CN2CCOCC2)occ1OCCCCCSc1ccnc2cc(C(F)(F)F)ccc12` belongs 24.3 µM (active); to `COc1cc(N2CCC(N3CCN(C)CC3)CC2)ccc1Nc1ncc(Cl)c(Nc2ccccc2S(=O)(=O)C(C)C)n1`, 12.2 µM (active); to `CCCC(Nc1nc(-c2ccc(NC(=O)NCC)c(OC)c2)ncc1C)c1cccnc1` (centres undefined), “inactive”.

As to `CC[C@H](CC#N)OC(=O)N[C@@H](C)c1cccc(NC(=O)Nc2ccc(-c3cnco3)c(OC)c2)c1`, the Potency result was “inactive”.

As for `COc1cc(Nc2ncc(F)c(Nc3ccc4c(n3)N(COP(=O)(O)O)C(=O)C(C)(C)O4)n2)cc(OC)c1OC`, the Potency was 5.44 µM (active).

On to `CCN[C@H]1C[C@H](C)S(=O)(=O)c2sc(S(N)(=O)=O)cc21`, for which the Potency result is “inactive”.

In the case of `O=c1[nH]c(=O)n([C@H]2C[C@H](O)[C@@H](CO)O2)cc1Br`, the Potency result was “inactive”.

Regarding `Cc1cnc(Nc2ccc(CN3CCOCC3)cc2)nc1Nc1cccc(S(=O)(=O)NC(C)(C)C)c1`, the Potency was 4.85 µM (active). With `Cc1c(NC(=O)OCC2COCCN2)cn2ncnc(Nc3ccc4c(cnn4Cc4cccc(F)c4)c3)c12` (centres undefined), the Potency is 19.3 µM (active). Consider `Cn1c(=O)c(-c2c(Cl)cccc2Cl)cc2cnc(Nc3cccc(C(=O)O)c3)nc21`, for which the Potency was 3.06 µM (active). Turning to `Cc1ccc(C(=O)Nc2cccc(C(F)(F)F)c2)cc1-c1ccc2nc(NCCN3CCOCC3)ncc2c1`, the Potency was 12.2 µM (active).

Turning to `Cc1c2oc3c(C)ccc(C(=O)N[C@@H]4C(=O)N[C@H](C(C)C)C(=O)N5CCC[C@H]5C(=O)N(C)CC(=O)N(C)[C@@H](C(C)C)C(=O)O[C@@H]4C)c3nc-2c(C(=O)N[C@@H]2C(=O)N[C@H](C(C)C)C(=O)N3CCC[C@H]3C(=O)N(C)CC(=O)N(C)[C@@H](C(C)C)C(=O)O[C@@H]2C)c(N)c1=O` (I: T[dV]P[Sar][NMeV] / II: T[dV]P[Sar][NMeV]; ester I:1-I:C, II:1-II:C; linker I:N-II:N via Actinocin(9to1)), the Potency was 0.611 µM (active). Next, `Cc1ccc(C(=O)Nc2ccc(Oc3cc4cnn(C)c4cc3-c3cn[nH]c3)c(F)c2)c(=O)n1-c1ccc(F)cc1`: “inactive”. To `CCCCN(CCCC)C(=O)CN1C[C@H](c2ccc3c(c2)OCO3)[C@@H](C(=O)O)[C@@H]1c1ccc(OC)cc1` belongs “inactive”; to `COc1cc2c(c(OC)c1OC)-c1ccc(OC)c(=O)cc1[C@@H](NC(C)=O)CC2`, “inactive”; to `CN1CCN(Cc2ccc(NC(=O)Nc3ccc(Oc4cc(NC(=O)C5CC5)ncn4)cc3)cc2C(F)(F)F)CC1`, 0.611 µM (active). To `Cc1nc(NC(=O)N2CCCC2C(N)=O)sc1-c1ccnc(C(C)(C)C(F)(F)F)c1` (centres undefined) belongs 7.69 µM (active); to `CNC(=O)CN1CCC(Oc2cc3c(Nc4cccc(Cl)c4F)ncnc3cc2OC)CC1`, 10.9 µM (active). For `CCCC(=O)O[C@]1(C(=O)CCl)[C@@H](C)C[C@H]2[C@@H]3CCC4=CC(=O)C=C[C@]4(C)[C@@]3(F)C(=O)C[C@@]21C`, the Potency was 30.6 µM (active). With `O=C1c2c(O)ccc(O)c2C(=O)c2c(NCCNCCO)ccc(NCCNCCO)c21`, the Potency was 7.69 µM (active).

For `NCCOc1cc(C(=O)Nc2cc(OCCN)c3ccccc3n2)nc(C(=O)Nc2cc(OCCN)c3ccccc3n2)c1`, the Potency is 30.6 µM (active). As to `COc1ccc(OC)c(-c2nnc3ccc(-c4ccc(OC)c(O[C@@H]5CCOC5)c4)nn23)c1`, the Potency entry was “inactive”. Next, `CCCc1nn(C)c2c(=O)[nH]c(-c3cc(S(=O)(=O)N4CCN(C)CC4)ccc3OCC)nc12`: “inactive”; `c1nc2nc(Nc3ccc(N4CCOCC4)cc3)nc(NC3CCCCC3)c2[nH]1`: 7.49 µM (active); `O=C(CCCCCCNC(=O)c1cnc(N(c2ccccc2)c2ccccc2)nc1)NO`: 21.7 µM (active). To `O=C(c1ccc(F)c(F)c1Nc1ccc(I)cc1F)N1CC(O)([C@@H]2CCCCN2)C1` belongs 17.2 µM (active). Turning to `NC(=O)c1cnc(-c2ccc(C3(N)CCC3)cc2)c(-c2ccccc2)c1`, the Potency was 21.7 µM (active). To `COc1cc(Nc2ncc3c(n2)-c2ccc(Cl)cc2C(c2c(F)cccc2OC)=NC3)ccc1C(=O)O` belongs 19.3 µM (active); to `CC(C)C[C@H](NC(=O)[C@H](CCc1ccccc1)NC(=O)CN1CCOCC1)C(=O)N[C@@H](Cc1ccccc1)C(=O)N[C@@H](CC(C)C)C(=O)[C@@]1(C)CO1`, 9.68 µM (active).
